Measured values as given in PubChem BioAssay (NCATS).
Records with an inconclusive call do not appear. Activity calls are given as the source filed them. Unless noted, calls follow the shape of the dose curve; as a rule, active = well fitted curve in the direction sought with a large enough effect; inconclusive = small, poorly fitted or top-dose-only effect, or another doubt; inactive = no such curve, though single readings can be large; an effect the other way counts as inactive or inconclusive.

Tests used:
[1] = biological target: Lysosomal acid glucosylceramidase (Homo sapiens) (UniProt P04062); assay: Glucocerebrosidase-p2 (AID 348; in the data active = potency below about 10 µM; also: potency is read from the fitted curve at half-maximal effect); details: purified GBA, blue fluorogenic substrate, 40 min
Chain of Lysosomal acid glucosylceramidase (Homo sapiens) (P04062 whole entry, looked up): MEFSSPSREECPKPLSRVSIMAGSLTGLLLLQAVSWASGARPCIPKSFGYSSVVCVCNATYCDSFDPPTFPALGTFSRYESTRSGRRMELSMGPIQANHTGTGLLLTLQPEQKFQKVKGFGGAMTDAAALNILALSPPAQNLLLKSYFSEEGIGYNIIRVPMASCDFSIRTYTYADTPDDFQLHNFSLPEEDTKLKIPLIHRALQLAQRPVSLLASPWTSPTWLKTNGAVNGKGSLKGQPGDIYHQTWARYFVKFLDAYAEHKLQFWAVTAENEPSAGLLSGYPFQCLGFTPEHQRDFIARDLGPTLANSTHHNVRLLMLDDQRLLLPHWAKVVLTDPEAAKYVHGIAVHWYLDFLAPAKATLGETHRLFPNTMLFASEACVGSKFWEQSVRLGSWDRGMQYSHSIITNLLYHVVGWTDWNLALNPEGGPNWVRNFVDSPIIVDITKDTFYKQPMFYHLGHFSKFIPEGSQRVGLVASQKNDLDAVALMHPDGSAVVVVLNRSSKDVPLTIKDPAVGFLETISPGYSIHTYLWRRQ
Summary of the method: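 Normal human glucocerebrosidase (0.2 nM) with blue fluorogenic substrate (80 uM final) in citrate/phosphate pH 5.9 with 10mM sodium taurocholate, 0.01% tween-20; 40 min RT, NaOH/glycine stop; fluorescence Ex 365/Em 440; AC50 from a titration from 0.6 nM upwards.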

[2] = biological target: Glucocorticoid receptor (Homo sapiens) (UniProt P04150); assay: GR-EFC Redistribution (AID 451; calls by dose curve; also: potency is read from the fitted curve at half-maximal effect); details: CHO-K1 GR-EFC translocation, beta-gal luminescence, 2 h
Chain of Glucocorticoid receptor (Homo sapiens) (P04150 whole entry, looked up, the tested form may be a part): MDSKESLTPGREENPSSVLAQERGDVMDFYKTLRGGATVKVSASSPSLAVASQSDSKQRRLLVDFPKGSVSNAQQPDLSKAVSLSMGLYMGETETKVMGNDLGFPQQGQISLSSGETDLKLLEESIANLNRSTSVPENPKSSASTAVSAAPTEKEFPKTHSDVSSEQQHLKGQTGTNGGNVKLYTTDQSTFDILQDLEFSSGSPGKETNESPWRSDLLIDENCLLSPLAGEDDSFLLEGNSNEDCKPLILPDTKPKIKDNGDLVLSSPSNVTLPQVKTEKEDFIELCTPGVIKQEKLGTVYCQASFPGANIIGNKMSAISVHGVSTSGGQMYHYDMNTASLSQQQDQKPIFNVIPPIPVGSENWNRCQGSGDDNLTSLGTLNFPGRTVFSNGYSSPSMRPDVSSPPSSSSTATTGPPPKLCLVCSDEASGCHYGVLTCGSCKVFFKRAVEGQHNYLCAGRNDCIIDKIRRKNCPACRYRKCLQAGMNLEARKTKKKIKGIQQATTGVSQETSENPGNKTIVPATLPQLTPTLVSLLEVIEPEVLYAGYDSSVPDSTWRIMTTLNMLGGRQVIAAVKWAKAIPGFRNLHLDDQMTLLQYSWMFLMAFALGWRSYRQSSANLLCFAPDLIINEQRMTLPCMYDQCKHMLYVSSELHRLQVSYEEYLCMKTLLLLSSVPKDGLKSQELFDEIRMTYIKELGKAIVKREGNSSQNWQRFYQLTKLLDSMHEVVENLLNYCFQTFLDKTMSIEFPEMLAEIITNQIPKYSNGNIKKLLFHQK
Summary of the method: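 CHO-K1 cells expressing nuclear EA and GR-ED fragments of b-gal; compounds titrated up to 46 uM final, 2 h at 37 C. GR nuclear translocation read as complemented b-gal luminescence after 1 h RT detection.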

[3] = biological target: Mitogen-activated protein kinase 10 (Mus musculus) (UniProt Q61831); assay: JNK3 AlphaScreen Assay (AID 530; active = well fitted curve in either direction with a large enough effect, not every such curve was filed as active;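 also: kinase came from lysate of stimulated human HepG2 cells; signal reports phosphorylation of biotinylated GST-cJun 1-79 at Ser73 with 10 µM ATP; % is scaled to controls: 0 for no effect and ±100 for the full control effect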); details: JNK3 lysate, c-Jun phosphorylation; series mostly up to 57.1 µM
Summary of the method: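 HepG2 lysate (IL-1b/TNFa pre-activated) + biotin-GST-cJun 1-79 + anti-pSer73 cJun; cpd titration, 15 min RT; ATP 10 uM start; Tris pH 7.6, MgCl2, DTT, vanadate; beads in EDTA buffer; AlphaScreen.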

[4] = biological target: 3',5'-cyclic-AMP phosphodiesterase 4B (Homo sapiens) (UniProt Q07343); assay: qHTS Assay for Inhibitors of PDE-IV (AID 607; active = well fitted activation curve with a large enough effect in the main read-out, with a control signal flat, not every such curve was filed as active; also: % of control where 0% means no effect); details: HEK293 ACTOne CNG channel cells, membrane potential fluorescence; series mostly up to 22.9 µM
Chain of 3',5'-cyclic-AMP phosphodiesterase 4B (Homo sapiens) (Q07343 whole entry, looked up): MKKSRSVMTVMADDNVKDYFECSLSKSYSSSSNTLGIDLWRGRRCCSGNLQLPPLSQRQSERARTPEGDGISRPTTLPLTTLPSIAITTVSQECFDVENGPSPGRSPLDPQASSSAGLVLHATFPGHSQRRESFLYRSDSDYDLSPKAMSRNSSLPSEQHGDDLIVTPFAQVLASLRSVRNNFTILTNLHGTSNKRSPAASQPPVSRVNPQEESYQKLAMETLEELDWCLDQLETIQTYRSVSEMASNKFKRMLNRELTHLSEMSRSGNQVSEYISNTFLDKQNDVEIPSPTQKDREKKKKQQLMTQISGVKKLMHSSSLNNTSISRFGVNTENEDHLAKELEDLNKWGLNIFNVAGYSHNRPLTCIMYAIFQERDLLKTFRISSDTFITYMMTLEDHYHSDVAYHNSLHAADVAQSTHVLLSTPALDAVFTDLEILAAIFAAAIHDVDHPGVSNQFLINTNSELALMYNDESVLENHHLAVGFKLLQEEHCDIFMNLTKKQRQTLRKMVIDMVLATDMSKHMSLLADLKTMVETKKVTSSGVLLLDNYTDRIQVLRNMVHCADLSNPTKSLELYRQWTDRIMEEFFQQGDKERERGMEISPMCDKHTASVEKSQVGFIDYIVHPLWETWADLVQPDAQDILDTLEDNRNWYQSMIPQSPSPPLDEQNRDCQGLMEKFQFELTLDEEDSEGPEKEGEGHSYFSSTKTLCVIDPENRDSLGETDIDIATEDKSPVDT
Summary of the method: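 Cell-based read-out of cAMP via a modified cyclic nucleotide-gated channel and membrane potential dye (535/590 nm) in HEK293 cells expressing PDE4 endogenously. Compounds tested up to 22.9 uM final; 100 uM RO 20-1724 reference.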

[5] = biological target: Cytochrome P450 3A4 (Homo sapiens) (UniProt P08684); assay: qHTS Assay for Activators of Cytochrome P450 3A4 (AID 885); details: recombinant CYP3A4, Luciferin-PPXE luminescence, 60 min; series mostly up to 57.1 µM; also: nearly all actives have a fitted effect of over 65% in size; also: potency is read from the fitted curve at half-maximal effect
Chain of Cytochrome P450 3A4 (Homo sapiens) (P08684 whole entry, looked up): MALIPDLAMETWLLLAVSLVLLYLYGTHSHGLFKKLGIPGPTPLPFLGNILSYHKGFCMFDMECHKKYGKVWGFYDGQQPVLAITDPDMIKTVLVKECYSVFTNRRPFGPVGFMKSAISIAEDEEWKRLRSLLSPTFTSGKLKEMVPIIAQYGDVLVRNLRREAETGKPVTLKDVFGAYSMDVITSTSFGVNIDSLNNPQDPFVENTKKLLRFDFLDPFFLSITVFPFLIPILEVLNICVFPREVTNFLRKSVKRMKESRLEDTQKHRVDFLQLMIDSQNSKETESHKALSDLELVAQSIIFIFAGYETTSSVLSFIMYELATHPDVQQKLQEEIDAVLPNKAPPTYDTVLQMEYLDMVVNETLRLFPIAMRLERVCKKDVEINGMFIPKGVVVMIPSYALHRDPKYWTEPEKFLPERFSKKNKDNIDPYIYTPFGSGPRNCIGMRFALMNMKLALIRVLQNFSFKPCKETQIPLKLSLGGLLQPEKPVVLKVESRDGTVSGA
Summary of the method: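 Luminescent readout of luciferin formed from 25 uM Luciferin-PPXE (KM level) by 20 nM CYP3A4 in 200 mM KPO4, with 60 min NADPH-driven reaction at room temperature after 10 min compound exposure. Ketoconazole (57 uM) defined 100% inhibition.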

[6] = qHTS Assay for Identification of Small Molecule Agonists for Hypoxia Response Element Signaling Pathway (AID 914; active = well fitted activation curve with a large enough effect in the signal ratio, with a control signal flat, not every such curve was filed as active; the % refers to the signal ratio; also: potency is read from the fitted curve at half-maximal effect; as to activation: % of control where 0% means no effect); details: ME-180 HRE-bla reporter, beta-lactamase ratio, CoCl2, 17 h; activation: stronger effect = higher value
Summary of the method: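 HRE-bla ME-180 cells, overnight plating in Opti-MEM with 0.5% dialyzed FBS; cpd titration + EC50 CoCl2, 17 h, 37 degrees Celsius; CCF4 2.5 h RT; 460/530 nm ratio; AC50.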

[7] = biological target: Dual specificity protein kinase CLK4 (Homo sapiens) (UniProt Q9HAZ1); assay: qHTS Assay for Inhibitors of CDC-like Kinase 4 (Kinase-Glo Assay) (AID 1770); details: recombinant Clk4, Kinase-Glo ATP depletion luminescence; series mostly up to 66.7 µM; also: % is scaled to controls: 0 for no effect and ±100 for the full control effect; nearly all actives have a fitted effect of over 65% in size
Chain of Dual specificity protein kinase CLK4 (Homo sapiens) (Q9HAZ1 whole entry, looked up): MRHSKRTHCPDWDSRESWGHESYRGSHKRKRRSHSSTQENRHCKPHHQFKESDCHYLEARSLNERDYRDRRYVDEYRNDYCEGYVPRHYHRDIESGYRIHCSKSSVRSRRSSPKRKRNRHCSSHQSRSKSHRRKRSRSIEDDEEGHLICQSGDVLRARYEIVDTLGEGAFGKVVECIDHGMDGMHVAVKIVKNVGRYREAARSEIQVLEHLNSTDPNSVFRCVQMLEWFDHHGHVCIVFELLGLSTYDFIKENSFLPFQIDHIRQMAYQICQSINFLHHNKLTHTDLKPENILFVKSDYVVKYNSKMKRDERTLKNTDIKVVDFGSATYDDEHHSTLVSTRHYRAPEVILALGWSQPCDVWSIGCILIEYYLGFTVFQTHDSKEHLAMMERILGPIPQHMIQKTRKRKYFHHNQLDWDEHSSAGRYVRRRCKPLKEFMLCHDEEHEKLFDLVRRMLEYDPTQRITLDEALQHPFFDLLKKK
Summary of the method: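 Clk4 25 nM, RS peptide 100 uM, ATP 1 uM, pH 7.5 Tris, 10 mM MgCl2, 2.5 mM DTT; 4.5 h RT; ATP depletion read by Kinase-Glo luminescence.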

[8] = biological target: Dual specificity protein kinase CLK4 (Homo sapiens) (UniProt Q9HAZ1); assay: qHTS Assay for Inhibitors of CDC-like Kinase 4 (ADP-Glo Assay) (AID 1771); details: recombinant CLK4, ADP-Glo luminescence; series mostly up to 80 µM; also: % is scaled to controls: 0 for no effect and ±100 for the full control effect; nearly all actives have a fitted effect of over 70% in size
Summary of the method: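 25 nM Clk4, 100 uM RS peptide, 1 uM ATP (final); 2 mM MgCl2, 0.5 mM EGTA, 2.5 mM DTT, 0.01% Triton X-100; 1 hr RT. ADP-Glo readout: ATP depletion 45 min, conversion/luciferase 30 min, luminescence.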

[9] = biological target: Dual specificity protein kinase CLK4 (Homo sapiens) (UniProt Q9HAZ1); assay: qHTS Assay for Inhibitors of CDC-like Kinase 4 (ADP-FP Assay) (AID 1795); details: Transcreener ADP fluorescence polarization; series mostly up to 50 µM;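 also: recombinant human CLK4 phosphorylating RS repeat peptide at 1 µM ATP; % is scaled to controls: 0 for no effect and ±100 for the full control effect; nearly all actives have a fitted effect of over 60% in size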
Summary of the method: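 Kinase activity was followed as ADP output, converted from fluorescence polarization with a calibration curve. Reactions ran one hour at low ATP (1 uM) with RS peptide substrate.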

[10] = biological target: Ubiquitin carboxyl-terminal hydrolase 1 (Homo sapiens) (UniProt O94782); assay: Inhibitors of USP1/UAF1: Pilot qHTS (AID 504865); details: purified USP1/UAF1, Ub-rhodamine cleavage fluorescence; series mostly up to 54.9 µM; also: nearly all actives have a fitted effect of over 35% in size; also: potency is read from the fitted curve at half-maximal effect
Chain of Ubiquitin carboxyl-terminal hydrolase 1 (Homo sapiens) (O94782 whole entry, looked up): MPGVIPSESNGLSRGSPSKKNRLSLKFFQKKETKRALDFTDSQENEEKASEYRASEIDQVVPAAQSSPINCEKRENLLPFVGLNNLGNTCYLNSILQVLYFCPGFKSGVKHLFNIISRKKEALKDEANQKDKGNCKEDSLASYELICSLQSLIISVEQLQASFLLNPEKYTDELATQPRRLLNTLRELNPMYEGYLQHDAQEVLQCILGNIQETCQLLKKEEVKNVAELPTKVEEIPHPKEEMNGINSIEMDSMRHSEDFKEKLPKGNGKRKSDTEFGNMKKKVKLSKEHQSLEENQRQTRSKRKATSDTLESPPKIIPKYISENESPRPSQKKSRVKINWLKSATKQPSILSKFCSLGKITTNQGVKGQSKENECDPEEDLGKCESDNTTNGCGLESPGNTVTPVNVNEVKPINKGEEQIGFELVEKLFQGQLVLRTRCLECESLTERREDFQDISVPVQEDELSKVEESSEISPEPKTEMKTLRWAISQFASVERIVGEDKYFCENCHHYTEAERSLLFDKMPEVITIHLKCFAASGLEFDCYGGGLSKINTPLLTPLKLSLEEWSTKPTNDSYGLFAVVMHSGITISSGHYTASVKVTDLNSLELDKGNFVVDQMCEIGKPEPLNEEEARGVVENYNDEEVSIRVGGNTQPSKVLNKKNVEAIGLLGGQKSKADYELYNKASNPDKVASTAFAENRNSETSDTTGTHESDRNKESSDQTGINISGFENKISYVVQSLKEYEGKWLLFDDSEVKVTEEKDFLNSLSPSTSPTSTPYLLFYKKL
Summary of the method: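 Enzyme-free wells gave the negative control, while test wells held 1nM USP1/UAF1 preincubated with compound for 15 min at room temperature. Ub-Rho at 150nM final started the reaction, and fluorescence at 480/540 nm was recorded kinetically.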

[11] = Primary qHTS for small molecule stabilizers of the endoplasmic reticulum resident proteome: Secreted ER Calcium Modulated Protein (SERCaMP) assay (AID 1508630); details: SH-SY5Y GLuc-SERCaMP (Gaussia luciferase released on ER calcium loss) secretion, thapsigargin, luminescence; series mostly up to 38.4 µM; also: % is scaled to controls: 0 for no effect and ±100 for the full control effect
Summary of the method: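 The SH-SY5Y reporter protocol was run at 3 concentrations up to 38.3 uM (primary) or 11 concentrations (follow-up): 16 h compound, 100 nM thapsigargin for 4 h, then extracellular luciferase luminescence.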

[12] = AP1 Signaling Pathway (AID 357; active = well fitted curve in either direction with a large enough effect, not every such curve was filed as active;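 also: ME-180 reporter cells stimulated with EGF at its EC50 level; % is scaled to controls: 0 for no effect and ±100 for the full control effect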); details: ME-180 AP-1-bla reporter, EGF-induced, beta-lactamase ratio, 5 h; at 7.69 µM (top of the series) unless noted
Summary of the method: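 First, ME-180 AP-1-bla cells were cultured overnight at 37 °C in low-serum Opti-MEM. Next, titrated compounds with EC50 EGF were incubated 5 hours. Finally, CCF4 was added for 2.5 hours and the 460/530 nm ratio recorded.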

[13] = biological target: Cytochrome P450 1A2 (Homo sapiens) (UniProt P05177); assay: p450-cyp1a2 (AID 410; calls by dose curve; also: potency is read from the fitted curve at half-maximal effect); details: recombinant CYP1A2, luciferin-ME demethylation, luminescence; series mostly up to 57 µM
Chain of Cytochrome P450 1A2 (Homo sapiens) (P05177 whole entry, looked up): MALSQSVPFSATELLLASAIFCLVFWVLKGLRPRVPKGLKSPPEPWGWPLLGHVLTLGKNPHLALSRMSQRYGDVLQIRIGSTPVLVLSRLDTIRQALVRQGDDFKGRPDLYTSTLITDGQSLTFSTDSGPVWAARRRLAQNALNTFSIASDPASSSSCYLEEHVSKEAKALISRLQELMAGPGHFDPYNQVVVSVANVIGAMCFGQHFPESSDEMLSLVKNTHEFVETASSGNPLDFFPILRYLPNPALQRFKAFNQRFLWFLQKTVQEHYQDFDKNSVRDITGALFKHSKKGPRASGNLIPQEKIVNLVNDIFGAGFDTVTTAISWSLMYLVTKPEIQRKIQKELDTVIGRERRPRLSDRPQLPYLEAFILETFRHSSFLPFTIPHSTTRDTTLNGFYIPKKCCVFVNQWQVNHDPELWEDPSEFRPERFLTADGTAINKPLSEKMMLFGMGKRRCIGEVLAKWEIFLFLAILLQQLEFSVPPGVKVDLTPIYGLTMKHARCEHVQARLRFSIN
Summary of the method: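 20nM CYP1A2, 100uM Luciferin-ME (=Km), 100mM KPO4; cpd 10 min RT; +NADPH regen, 60 min RT; stop/detect 20 min; luminescence. Normalized to furafylline 57 uM = full inhibition.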

[14] = NFAT Signaling Pathway (AID 444; active = well fitted curve in either direction with a large enough effect, not every such curve was filed as active;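 also: carbachol stimulus at about its EC50 of 1 µM final; % is scaled to controls: 0 for no effect and ±100 for the full control effect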); details: Jurkat NFAT-bla M1, carbachol, beta-lactamase ratio, 5 h; at 7.69 µM (top of the series) unless noted
Summary of the method: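 Jurkat cells with NFAT-driven β-lactamase reporter and co-expressed M1 receptor, stimulated with carbachol (final 1 uM, ~EC50), compound titration, 5 h at 37 °C. CCF4 loaded 1 h at RT; 460/530 nm ratio gave %activity and AC50.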

[15] = Stat Signaling Pathway (AID 446; active = well fitted curve in either direction with a large enough effect, not every such curve was filed as active); details: ME-180 (cervical carcinoma) SIE beta-lactamase reporter, IL-6 stimulated, 5 h; at 7.69 µM (top of the series) unless noted
Summary of the method: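 FRET read-out (405 nm excitation, 460/530 nm emission) of a beta-lactamase reporter under a STAT-inducible element in ME-180 cervical carcinoma cells. Cells with compound receive 40 pM IL-6 for 5 h. Values are normalised to AC90 stimulation and AC90 JAK-inhibitor controls.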

[16] = biological target: Glucocorticoid receptor (Homo sapiens) (UniProt P04150); assay: GR-GFP Redistribution (AID 450;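 active = compounds whose dose series gives a full or clear partial fitted curve of increased nuclear translocation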; also: potency is read from the fitted curve at half-maximal effect); details: U2OS GR-GFP nuclear translocation, laser cytometry, 2 h

CN1CCN(c2ncc3nc(-c4ccc(Cl)cc4)c(=O)n(C)c3n2)CC1
inactive: Potency [1] > 11.4 µM | Potency [2] > 46 µM | Potency [3] | Potency [4] | Potency [7] | Potency [8] | Potency [9] | Potency [10] | outcome [11]
active: Potency [5] 12.6 µM | Potency [6] 3.16 µM

Cc1cccc(CNc2ccnc(-c3ccccc3C(F)(F)F)n2)c1
inactive: activity change, negative = inhibition [12] -10.1% | activity change, negative = inhibition [14] 1.23% | activity, negative = inhibition [15] 5.48% | Potency [16] > 46 µM | Potency [2] > 46 µM | Potency [3] | Potency [5] | activation [6] -2.48% | Potency [7] | Potency [8] | Potency [9] | outcome [11]
active: Potency [13] 6.31 µM | Potency [10] 3.98 µM

N#CCCn1c(=O)c(-c2ccc(Cl)cc2)nc2cnc(N3CCNCC3)nc21
inactive: Potency [1] > 11.4 µM | Potency [16] > 9.22 µM | Potency [2] > 46 µM | Potency [3] | Potency [4] | Potency [5] | Potency [7] | Potency [8] | Potency [9] | Potency [10] | outcome [11]

CCNc1ncc2nc(-c3ccc(Cl)cc3)c(=O)n(-c3ccc(OC)cc3)c2n1
inactive: Potency [1] > 11.4 µM | Potency [16] > 9.22 µM | Potency [2] > 46 µM | Potency [4] | Potency [7] | Potency [8] | Potency [9] | Potency [10] | outcome [11]

COc1ccc(-n2c(=O)c(CCc3ccccc3)nc3cnc(N4CCOCC4)nc32)cc1
inactive: activity change, negative = inhibition [12] -17% | activity change, negative = inhibition [14] -7.5% | activity, negative = inhibition [15] -13.2% | Potency [16] > 9.22 µM | Potency [2] > 46 µM | Potency [3] | Potency [4] | Potency [5] | Potency [7] | Potency [8] | Potency [9] | Potency [10] | outcome [11]
active: Potency [13] 15.8 µM

CN1CCN(c2ncc3nc(-c4cn(C)c5ccccc45)c(=O)n(Cc4cccs4)c3n2)CC1
inactive: Potency [1] > 11.4 µM | activity change, negative = inhibition [14] 3.65% | Potency [16] > 9.22 µM | Potency [2] > 46 µM | Potency [4] | Potency [7] | Potency [8] | Potency [9] | Potency [10] | outcome [11]
active: Potency [6] 2.51 µM

CN(C)c1ncc2nc(-c3cccs3)c(=O)n(C)c2n1
inactive: Potency [1] > 11.4 µM | activity change, negative = inhibition [14] -2.27% | activity, negative = inhibition [15] 23.5% | Potency [16] > 9.22 µM | Potency [2] > 46 µM | Potency [4] | Potency [5] | Potency [7] | Potency [8] | Potency [9] | Potency [10] | outcome [11]
